Compounds without any hit were thinned out: in the full panel of roughly 83,000, 20% have a hit.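 Single-dose data. Exposure time 48 hours. Values below 10 considered active.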 Calls of active or inactive are those of the source.
The molecules below were run on BT-549 breast (assay: NCI-60 one-dose screen, 48 h (100 = growth as untreated, 0 = no growth, -100 = all killed)). Conditions: 10 µM unless noted.
Procedure: Growth inhibition of the BT-549 human tumor cell line is measured as a screen for anti-cancer activity. Cells are grown in 96 well plates and exposed to the test compound for 48 hours. Compounds are tested at a single concentration, which is 10^-5 M for most compounds. The reported endpoint is percent growth (GI% or GIPRCNT), where numbers from 0 - 100% represent growth inhibition, and numbers from -100% - 0 represent cell death. For example, a value of 40 represents 60% growth inhibition. A value of 0 means no net growth occurred over the course of the experiment. A value of -40 indicates 40% of cells at the beginning of the experiment died by the end of the experiment. A value of -100 means all cells are dead at the end of the experiment.
NCI-60 Human Tumor Cell Lines Screen was performed using the standard one-dose NCI protocol, which is described in more detail at https://dtp.cancer.gov/discovery_development/nci-60/default.htm.
Compounds with GIPRCNT values below 10 were considered active. Activity score was based on GIPRCNT using the following formula: […]
Score is 0 for GIPRCNT values of 100 or above, 50 for GIPRCNT values of 0, and 100 for GIPRCNT values of -100.

SMILES | growth
O=c1[nH]c2ccccc2cc1CSc1ccccc1Nc1nccc(-c2ccc(Cl)cc2)n1 | 119% (inactive)
CCCCCc1ccc(S(=O)(=O)Nc2cccc(-c3csc(NC(=O)CCCCCN4CCN(CCO)CC4)n3)c2)cc1 | 102% (inactive)
O=C(CN1CCN(c2cc(=O)n(-c3ccccc3)c3ccccc23)CC1)Nc1nc(-c2ccc(Cl)cc2)cs1 | 46.5% (inactive)
COc1ccc([C@H]2[C@H](O)C(=O)N2c2cc(OC)c(OC)c(OC)c2)cc1F | -21.1% (active)
CN1CCN(Cc2ccc(NC(=O)c3cncc(C#Cc4cnc5ccc(N6CCN(C)CC6)nn45)c3)cc2C(F)(F)F)CC1 | 73% (inactive)
Cc1ccc(NC(=O)N[C@@H](Cc2cc(F)cc(F)c2)C(=O)NC2C(=O)N3C[C@H](O)C[C@H]3C(=O)N3CCCC[C@H]3C(=O)N[C@@H](CO)C(=O)N3C[C@H](C)C[C@H]3C(=O)O[C@H]2C)c(F)c1 (stereo not given in full) | 43.5% (inactive)
Cn1cc(-c2nnc(N)nc2-c2c[nH]c3ccc(F)cc23)c2cc(F)ccc21 | 71.2% (inactive)
C#CCC#CCN1CCC[C@H]1C(=O)NCC(=O)OC | -91.5% (active)
c1n[nH]cc1-c1nc2ccc3[nH]ncc3c2c2c1CCCC2 | -18.9% (active)
COc1ccc(S(=O)(=O)NCCCNc2nccc(-c3[nH]c(-c4ccccc4)nc3-c3ccc(Cl)c(O)c3)n2)cc1 | 88.3% (inactive)
O=C(Cn1cc[n+](CC(=O)c2ccc(-c3ccccc3)cc2)c1)Nc1cccc2cccnc12 | 57.4% (inactive)
COc1ccc(-n2c(SCc3nnc(NC(=O)c4ccc(Br)cc4)s3)nc3cc(OC)c(OC)cc3c2=O)cc1 | 137% (inactive)
N=c1c2cc(-c3ccccc3)oc2ncn1/N=C/c1ccc(Cl)cc1 | 105% (inactive)
COc1ccc(NC(=O)Nc2ccc3c(ccn3C(=O)c3cccc(F)c3)c2)cc1 | 76.2% (inactive)
Cn1ccnc1C(=O)/C=C/c1ccc(CNC(=O)c2ccc(S(F)(F)(F)(F)F)cc2)cc1 | 35.6% (inactive)
O=C(CN1CCN(c2cc(=O)n(-c3ccccc3)c3ccccc23)CC1)Nc1nc(-c2ccccc2)cs1 | 67.1% (inactive)
CC(C)C[C@@H]1N[C@@]2(C(=O)Nc3ccccc32)[C@@H](c2ccc(F)cc2)[C@@H]1C(=O)c1ccc(O)cc1 | 113% (inactive)
Cn1ccnc1C(=O)/C=C/c1ccc(CNC(=O)c2ccc(Cl)cc2)cc1 | 16.5% (inactive)
COc1cc(Cn2cc3c(c2)-c2onc(CN4CCCC4)c2CC3)cc(OC)c1OC | 93.2% (inactive)
CCC(NC(c1cc2cccc3ccc4cccc1c4c32)c1nnnn1C(C)(C)C)C1CCCCC1 (stereo not given) | 50.5% (inactive)

SMILES | growth
CCCSc1nc(Nc2ccc(/C(C)=N\NC(N)=S)cc2)c(C#N)c(-c2ccccc2)n1 | 88.5% (inactive)
O=C(Nc1nonc1-c1ccccc1)c1ccc(C(F)(F)F)cc1 | 85.5% (inactive)
C[C@H]1c2[nH]c3ccccc3c2C[C@H]2C(=O)N(CCCCCCC(=O)NO)CC(=O)N21 | 96.5% (inactive)
CCn1c(SCC(=O)Nc2cccc(C(=O)/C=C/c3ccc(Br)cc3)c2)nc2ccccc2c1=O | 85.7% (inactive)
O=C(c1ccc(Cl)cc1)C1[C@H](c2ccc(Cl)cc2)[C@@H](c2ccccc2)NC12C(=O)Nc1ccccc12 (stereo not given in full) | 96.1% (inactive)
CCn1c2ccccc2c2cc(-n3nncc3-c3ccccc3)ccc21 | 80.5% (inactive)
N#Cc1cccc(/C(N)=N/C(N)=N/c2nc3ccccc3s2)c1 | 49.3% (inactive)
CCCn1cnc2c(c1=N)C(c1ccc(Cl)cc1)c1sc3c(CC)cccc3c1O2 (stereo not given) | 41.3% (inactive)
Cc1cc(-c2ccc(Cl)cc2)n(Cc2nnc(SCC(=O)Nc3ccc(S(N)(=O)=O)cc3)n2C2CCCCC2)n1 | 124% (inactive)
COc1ccc(C(=O)CSc2nc3c(c(Nc4ccc(S(N)(=O)=O)cc4)n2)CCCC3)cc1 | 127% (inactive)
Cc1ccc2c(c1)C13C(=C2Br)CCCN1C(=O)c1ccccc13 (stereo not given) | 104% (inactive)
Cc1ccc(-n2cc(/C=C/C(=O)c3ccc(O)cc3)c(-c3ccc(S(C)(=O)=O)cc3)n2)cc1 | 70.9% (inactive)
N#Cc1cnc2ccc(-c3cnc4[nH]ncc4c3)cc2c1N1CCc2cc(F)c(Cl)cc21 | 20.1% (inactive)
COc1cccc(/C=C(/C)c2ccc3cccc(OC)c3[o+]2)c1O | 85.1% (inactive)
Cc1nc(-c2ccccc2O)ccc1C(=O)N=Nc1c(O)[nH]c2ccc(Br)cc12 | 102% (inactive)
Cc1ccc(S(=O)(=O)NCCNc2nc(Nc3ccc(N4CCN(C)CC4)cc3)nc3ccsc23)cc1 | 114% (inactive)
COc1cccc2cc(-c3cc4ccccc4[nH]3)/c(=N\NC(=O)c3ccc(Cl)cc3)oc12 | 58.3% (inactive)
Cc1cc(C)c(N2C(=O)CC(Nc3ccc(Cl)cc3Cl)C2=O)c(C)c1 (stereo not given) | 112% (inactive)
COc1cc2c(cc1OC)C(Sc1ccc(C)cc1)c1c(nc(N)c(C#N)c1N)O2 (stereo not given) | 35% (inactive)
COc1ccc(/C=N/NC(=O)c2cn(C3CC3)c3c(OC)c(N4CC5CCCNC5C4)c(F)cc3c2=O)cc1 (stereo not given) | 112% (inactive)

— PubChem BioAssay (NCI)
